Source: PubChem BioAssay AID1159580 (chemical genetic matrix, 2015)
In all, about 5,500 compounds went through this assay and about 2,000 (36%) were called active. Not shown: some 18% with an inconclusive outcome. Cut-off read from the data, not from the text of the source: active = normalized growth mostly below about 0.91 (no sharp cut-off); inconclusive = no clear call, values can overlap the other calls; inactive = mostly above about 0.92. The list shows a part of the results.

Assay: chemical genetic growth profiling, strain panel (AID 1159580);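 note: tested at 20 µM; growth read once vehicle control cultures reached saturation at 30 °C; 1 = growth at the plate median or of vehicle wells; lower values mean less growth of the strain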
Conditions: growth OD
[1] = S. cerevisiae deletion strains, locus YDL101C, strain DUN1, hits give low values
[2] = S. cerevisiae deletion strains, locus YHR030C, strain SLT2, hits give low values
[3] = S. cerevisiae deletion strains, locus YAR019C, strain CDC15, hits give low values
[4] = S. cerevisiae deletion strains, locus YBL105C, strain PKC1, hits give low values
[5] = S. cerevisiae deletion strains, locus YBR135W, strain CKS1, hits give low values
[6] = S. cerevisiae deletion strains, locus YBR136W, strain MEC1, hits give low values
[7] = S. cerevisiae deletion strains, locus YBR160W, strain CDC28, hits give low values
[8] = S. cerevisiae deletion strains, locus YDL017W, strain CDC7, hits give low values
[9] = S. cerevisiae deletion strains, locus YDL028C, strain MPS1, hits give low values
[10] = S. cerevisiae deletion strains, locus YDL108W, strain KIN28, hits give low values
[11] = S. cerevisiae deletion strains, locus YDL132W, strain cdc53, hits give low values
[12] = S. cerevisiae deletion strains, locus YDL214C, strain PRR2, hits give low values
[13] = S. cerevisiae deletion strains, locus YDR052C, strain DBF4, hits give low values
[14] = S. cerevisiae deletion strains, locus YDR054C, strain cdc34, hits give low values
[15] = S. cerevisiae deletion strains, locus YDR226W, strain ADK1, hits give low values
[16] = S. cerevisiae deletion strains, locus YDR477W, strain SNF1, hits give low values
[17] = S. cerevisiae deletion strains, locus YER123W, strain YCK3, hits give low values
[18] = S. cerevisiae deletion strains, locus YER133W, strain GLC7, hits give low values
[19] = S. cerevisiae deletion strains, locus YFL009W, strain cdc4, hits give low values
[20] = S. cerevisiae deletion strains, locus YFL029C, strain CAK1, hits give low values
[21] = S. cerevisiae deletion strains, locus YFR003C, strain YPI1, hits give low values
[22] = S. cerevisiae deletion strains, locus YFR019W, strain FAB1, hits give low values
[23] = S. cerevisiae deletion strains, locus YFR028C, strain CDC14, hits give low values
[24] = S. cerevisiae deletion strains, locus YGR040W, strain KSS1, hits give low values
[25] = S. cerevisiae deletion strains, locus YGR052W, strain FMP48, hits give low values
[26] = S. cerevisiae deletion strains, locus YGR092W, strain DBF2, hits give low values
[27] = S. cerevisiae deletion strains, locus YHR079C, strain IRE1, hits give low values
[28] = S. cerevisiae deletion strains, locus YHR082C, strain KSP1, hits give low values
[29] = S. cerevisiae deletion strains, locus YHR205W, strain SCH9, hits give low values
[30] = S. cerevisiae deletion strains, locus YIL147C, strain SLN1, hits give low values
[31] = S. cerevisiae deletion strains, locus YJL095W, strain BCK1, hits give low values
[32] = S. cerevisiae deletion strains, locus YJL128C, strain PBS2, hits give low values
[33] = S. cerevisiae deletion strains, locus YJL157C, strain FAR1, hits give low values
[34] = S. cerevisiae deletion strains, locus YJR016C, strain ILV3, hits give low values
[35] = S. cerevisiae deletion strains, locus YJR066W, strain TOR1 (second series), hits give low values
[36] = S. cerevisiae deletion strains, locus YJR066W, strain TOR1, hits give low values
[37] = S. cerevisiae deletion strains, locus YKL048C, strain ELM1, hits give low values
[38] = S. cerevisiae deletion strains, locus YKL067W, strain YNK1, hits give low values
[39] = S. cerevisiae deletion strains, locus YKL101W, strain HSL1, hits give low values
[40] = S. cerevisiae deletion strains, locus YKL193C, strain SDS22, hits give low values
[41] = S. cerevisiae deletion strains, locus YKL203C, strain TOR2, hits give low values
[42] = S. cerevisiae deletion strains, locus YLR113W, strain HOG1, hits give low values
[43] = S. cerevisiae deletion strains, locus YLR133W, strain CKI1, hits give low values
[44] = S. cerevisiae deletion strains, locus YLR403W, strain SFP1, hits give low values
[45] = S. cerevisiae deletion strains, locus YML070W, strain DAK1, hits give low values
[46] = S. cerevisiae deletion strains, locus YMR001C, strain CDC5, hits give low values
[47] = S. cerevisiae deletion strains, locus YMR205C, strain PFK2 (second series), hits give low values
[48] = S. cerevisiae deletion strains, locus YMR277W, strain FCP1, hits give low values
[49] = S. cerevisiae deletion strains, locus YNL006W, strain LST8, hits give low values
[50] = S. cerevisiae deletion strains, locus YNL020C, strain ARK1, hits give low values
[51] = S. cerevisiae deletion strains, locus YNL161W, strain CBK1, hits give low values
[52] = S. cerevisiae deletion strains, locus YNL183C, strain NPR1, hits give low values
[53] = S. cerevisiae deletion strains, locus YNL207W, strain RIO2, hits give low values
[54] = S. cerevisiae deletion strains, locus YNL222W, strain SSU72, hits give low values
[55] = S. cerevisiae deletion strains, locus YNL307C, strain MCK1 (second series), hits give low values
[56] = S. cerevisiae deletion strains, locus YOL078W, strain AVO1, hits give low values
[57] = S. cerevisiae deletion strains, locus YOL136C, strain PFK27, hits give low values
[58] = S. cerevisiae deletion strains, locus YOR061W, strain CKA2, hits give low values
[59] = S. cerevisiae deletion strains, locus YOR119C, strain RIO1, hits give low values
[60] = S. cerevisiae deletion strains, locus YOR231W, strain MKK1, hits give low values
[61] = S. cerevisiae deletion strains, locus YOR329C, strain SCD5, hits give low values
[62] = S. cerevisiae deletion strains, locus YPL031C, strain PHO85, hits give low values
[63] = S. cerevisiae deletion strains, locus YPL153C, strain RAD53, hits give low values
[64] = S. cerevisiae deletion strains, locus YPL204W, strain HRR25, hits give low values
[65] = S. cerevisiae deletion strains, locus YPL209C, strain IPL1, hits give low values
[66] = S. cerevisiae deletion strains, locus YPL256C, strain CLN2, hits give low values
[67] = S. cerevisiae deletion strains, locus YPR025C, strain CCL1, hits give low values
[68] = S. cerevisiae deletion strains, locus YPR106W, strain ISR1, hits give low values
[69] = S. cerevisiae deletion strains, locus YPR111W, strain DBF20, hits give low values
[70] = S. cerevisiae deletion strains, strain NNK1, hits give low values
[71] = S. cerevisiae deletion strains, strain TSCII, hits give low values

Measured: normalized growth

CCSc1nnc(N)s1
inactive: S. cerevisiae deletion strains, locus YAL013W, strain DEP1, hits give low values 1.02 | S. cerevisiae deletion strains, locus YBR229C, strain ROT2, hits give low values 1.01 | [1] 1.01 | S. cerevisiae deletion strains, locus YDL134C, strain PPH21, hits give low values 1.01 | S. cerevisiae deletion strains, locus YDR150W, strain NUM1, hits give low values 1 | S. cerevisiae deletion strains, locus YEL061C, strain CIN8, hits give low values 0.996 | S. cerevisiae deletion strains, locus YGR078C, strain PAC10, hits give low values 1.01 | [2] 1.05 | S. cerevisiae deletion strains, locus YHR087W, strain rtc3, hits give low values 1.01 | S. cerevisiae deletion strains, locus YJL187C, strain SWE1, hits give low values 1.01 | S. cerevisiae deletion strains, locus YJR043C, strain POL32, hits give low values 1 | S. cerevisiae deletion strains, locus YJR075W, strain HOC1, hits give low values 0.994 | S. cerevisiae deletion strains, locus YLR039C, strain RIC1, hits give low values 1.01 | S. cerevisiae deletion strains, locus YLR058C, strain SHM2 (second series), hits give low values 1.01 | S. cerevisiae deletion strains, locus YLR085C, strain ARP6, hits give low values 0.999 | S. cerevisiae deletion strains, locus YLR262C, strain YPT6, hits give low values 1.05 | S. cerevisiae deletion strains, locus YML094W, strain GIM5, hits give low values 0.995 | S. cerevisiae deletion strains, locus YMR219W, strain ESC1, hits give low values 1.01 | S. cerevisiae deletion strains, locus YMR263W, strain SAP30, hits give low values 1 | S. cerevisiae deletion strains, locus YMR307W, strain GAS1, hits give low values 0.981 | S. cerevisiae deletion strains, locus YNL128W, strain TEP1, hits give low values 1.01 | S. cerevisiae deletion strains, locus YNL153C, strain GIM3, hits give low values 0.997 | S. cerevisiae deletion strains, locus YNL298W, strain CLA4 (second series), hits give low values 0.995 | S. cerevisiae deletion strains, locus YNL322C, strain KRE1, hits give low values 1.02 | S. cerevisiae deletion strains, locus YNR030W, strain Alg12, hits give low values 1.01 | S. cerevisiae deletion strains, locus YPL055C, strain LGE1, hits give low values 0.997 | S. cerevisiae deletion strains, locus YPL241C, strain CIN2, hits give low values 1.01 | S. cerevisiae deletion strains, locus YPR135W, strain CTF4, hits give low values 1.11 | S. cerevisiae strains, strain wild type, hits give low values 1.01

N#CC(C#N)=C/C=C(/Sc1ccc(F)c(Cl)c1)c1ccc(Cl)cc1
inactive: [3] 0.937 | [4] 0.948 | [5] 0.943 | [6] 0.949 | [7] 0.958 | [8] 0.961 | [9] 0.949 | [1] 0.961 | [10] 0.947 | [11] 0.942 | [12] 0.891 | [13] 0.956 | [14] 0.943 | [15] 0.964 | [16] 0.839 | [17] 0.822 | [18] 0.872 | [19] 0.943 | [20] 0.951 | [21] 0.951 | [22] 0.95 | [23] 0.949 | [24] 0.823 | [25] 0.81 | [26] 0.759 | [27] 0.806 | [28] 0.839 | [29] 0.608 | [30] 0.951 | [31] 0.69 | [32] 0.896 | [33] 0.892 | [34] 0.937 | [35] 0.748 | [36] 0.781 | [37] 0.932 | [38] 0.888 | [39] 0.834 | [40] 0.947 | [41] 0.87 | [43] 0.906 | [44] 0.753 | [45] 0.855 | [46] 0.944 | [47] 0.89 | [48] 0.941 | [49] 0.976 | [50] 0.884 | [51] 0.96 | [52] 0.749 | [53] 0.938 | [54] 0.955 | [55] 0.711 | [56] 0.94 | [57] 0.879 | [58] 0.827 | [59] 0.876 | [60] 0.781 | [61] 0.956 | [62] 0.758 | [63] 0.856 | [64] 0.856 | [65] 0.954 | [66] 0.877 | [67] 0.956 | [68] 0.957 | [69] 0.944 | [70] 0.946 | [71] 0.945
active: [2] 0.741 | [42] 0.632

O=[N+]([O-])c1cc(Br)cnc1Sc1nnc(SCC2CC2)s1
inactive: [3] 0.928 | [4] 0.96 | [5] 0.932 | [6] 0.959 | [7] 0.953 | [8] 0.961 | [9] 0.935 | [1] 0.965 | [10] 0.952 | [11] 0.936 | [13] 0.964 | [14] 0.947 | [15] 0.927 | [16] 0.767 | [18] 0.762 | [19] 0.93 | [20] 0.943 | [21] 0.962 | [23] 0.943 | [24] 0.771 | [25] 0.7 | [28] 0.707 | [29] 0.609 | [30] 0.952 | [32] 0.948 | [34] 0.944 | [36] 0.621 | [40] 0.935 | [41] 0.872 | [44] 0.754 | [46] 0.928 | [48] 0.924 | [49] 0.961 | [51] 0.939 | [53] 0.929 | [54] 0.944 | [56] 0.927 | [59] 0.818 | [61] 0.962 | [64] 0.751 | [65] 0.958 | [67] 0.95 | [68] 0.978 | [69] 0.96 | [70] 0.969 | [71] 0.929
active: [12] 0.458 | [17] 0.529 | [22] 0.721 | [26] 0.484 | [2] 0.197 | [27] 0.418 | [31] 0.35 | [33] 0.533 | [35] 0.531 | [37] 0.778 | [38] 0.39 | [39] 0.542 | [42] 0.554 | [43] 0.574 | [45] 0.465 | [47] 0.387 | [50] 0.418 | [52] 0.351 | [55] 0.556 | [57] 0.633 | [58] 0.174 | [60] 0.333 | [62] 0.55 | [63] 0.629 | [66] 0.515
